Test results reported in PubChem BioAssay.
Activity calls are given as the source filed them. Unless noted, how the calls were made is not given here.

How the values were obtained:
[1] = tested on: Wnt5a (protein binding on small-molecule microarray); assay: Wnt5a binders on small-molecule microarray, primary screen, biophysical, 635/667 nm fluorescence (AID 1142); conditions: 635 nm fluorescence, higher = more signal;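 further: fluorescence read at 667 nm with signal to noise per printed feature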
[2] = cell viability in Huh7 cells, primary screen, cytotoxicity control for HCV replication inhibitor project, CellTiter-Glo luminescence, basal, 48 h (AID 1143); conditions: Huh7 HCV replicon, higher = more signal, called active from +8 up or from −8 down;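 further: Huh7 hepatoma cells carrying a hepatitis C replication reporter with no stimulus; test concentration not given here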
[3] = P. aeruginosa biofilm formation inhibitors, primary screen, PAO1 strain, BacTiter-Glo luminescence, LB-PBS (AID 1144); conditions: 12 h, higher = more signal
[4] = CREB reporter modulators without forskolin, primary screen, cell-based, PC12, CRE-LacZ reporter, unstimulated (AID 1145); conditions: no forskolin, luminescence, 4.5 h, higher = more signal, called active from +8 up or from −8 down
[5] = CREB reporter modulators under forskolin, primary screen, cell-based, PC12, CRE-LacZ reporter, forskolin-stimulated (AID 1146); conditions: luminescence, 4.5 h, higher = more signal, called active from +8 up or from −8 down;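 further: PC12 cells with 6xCRE LacZ reporter stimulated by forskolin 10 µM; beta-galactosidase reporter signal reflecting CREB driven transcription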
[6] = target: Streptavidin (Streptomyces avidinii) (UniProt P22629); assay: streptavidin binders on small-molecule microarray, primary screen, artefact control for SMM compound annotation, biophysical, 635/667 nm fluorescence (AID 1147); conditions: streptavidin binding, higher = more signal;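 further: signal reflects streptavidin binding to arrayed compounds as a control protein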
[7] = small-molecule binders of probe aInhba, primary screen, biochemical, small-molecule microarray, 635/667 nm fluorescence (AID 1148); conditions: higher = more signal;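 further: score merges 667nm spot fluorescence with signal-to-noise for antibody binding to printed compounds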
Torsin-1A (Homo sapiens) [8] = target: Torsin-1A (Homo sapiens) (UniProt O14656); assay: torsin A binders from cell lysate, primary screen, small-molecule microarray, wild-type, 635/667 nm (AID 1149); conditions: COS7 hTOR1A-WT lysate, 635 nm fluorescence, higher = more signal
Torsin-1A (Homo sapiens) [9] = target: Torsin-1A (Homo sapiens) (UniProt O14656); assay: small-molecule binders of mutant TOR1A in lysate, primary screen, cell lysate, small-molecule microarray, COS7 lysate, 635/667 nm fluorescence (AID 1150); conditions: COS7 hTOR1A mutant lysate, 635 nm fluorescence, higher = more signal;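 further: score pools 667 nm emission and signal to noise measuring lysate protein binding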
[10] = tested on: Sonic hedgehog protein (Shh); assay: small-molecule binders of Shh protein, primary screen, biochemical, small-molecule microarray, 635/667 nm fluorescence (AID 1151); conditions: small-molecule microarray binding, 635 nm fluorescence; higher = more signal;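 further: Shh protein binding to compounds spotted on small-molecule microarray slides; score combines spot fluorescence intensity with signal-to-noise across triplicate slides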
[11] = E. coli DRC41 culture turbidity changes, primary screen, E. coli filamentation inducer project, strain DRC41, OD650, 48 h (AID 1152);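 further: E. coli MC1000 strain DRC41 lacking acrAB efflux pump and sulA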; conditions: E. coli DRC41 (acrAB sulA), higher = more signal, called active from +8 up or from −8 down
[12] = small-molecule binders of probe aLefty1, primary screen, biochemical, small-molecule microarray, 635/667 nm fluorescence (AID 1153); conditions: higher = more signal;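 further: score merges spot fluorescence with signal-to-noise ratio from the scanned slide images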
[13] = PSAC antagonists in infected red cells, primary screen, cell-based, P. falciparum Indochina, OD700, 1 h (AID 1154); conditions: P. falciparum Indochina infected RBC osmotic lysis, higher = more signal, called active from +8 up or from −8 down
[14] = PSAC antagonists in infected red cells, primary screen, cell-based, P. falciparum Indochina, OD700, 2 h (AID 1155);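 further: lysis reports solute entry through the parasite surface anion channel PSAC; channel blockers reduce lysis of infected cells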; conditions: P. falciparum Indochina infected erythrocytes, osmotic lysis OD700; higher = more signal, called active from +8 up or from −8 down
[15] = osmotic lysis modulators in infected erythrocytes, primary screen, PSAC antagonist project, cell-based, P. falciparum Indochina, OD700, 3 h (AID 1156); conditions: higher = more signal, called active from +8 up or from −8 down
[16] = PSAC antagonists in infected red cells, primary screen, cell-based, P. falciparum Indochina, OD700, 18 h (AID 1157); conditions: P. falciparum Indochina infected erythrocytes, osmotic lysis OD700, 18 h; higher = more signal, called active from +8 up or from −8 down
[17] = modulators of S6 phosphorylation in cells, primary screen, cell-based, A549, cytoblot, luminescence, serum-stimulated (AID 1158); conditions: A549 phospho-S6 cytoblot, 5 h, higher = more signal;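 further: serum-stimulated A549 lung adenocarcinoma cells; signal is phosphorylated S6 detected by cytoblot immunostaining with HRP secondary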
[18] = target: NADPH oxidase 2 (Homo sapiens) (UniProt P04839); assay: NOX2-dependent H2O2 signal modulators, primary screen, NOX inhibitor project, cell-based, HEK293-NOX2, PMA-stimulated, Amplex Red fluorescence (AID 1159); conditions: 45 min, higher = more signal, called active from +8 up or from −8 down; further: test concentration not given here
[19] = target: NADPH oxidase 4 (Homo sapiens) (UniProt Q9NPH5); assay: NOX4-dependent H2O2 signal modulators, primary screen, NOX inhibitor project, cell-based, HEK293-NOX4, tetracycline-induced, Amplex Red fluorescence (AID 1160); conditions: 45 min, higher = more signal, called active from +8 up or from −8 down
[20] = target: NADPH oxidase 5 (Homo sapiens) (UniProt Q96PH1); assay: NOX5-dependent H2O2 signal modulators, primary screen, NOX inhibitor project, cell-based, HEK293-NOX5, Amplex Red fluorescence (AID 1161); conditions: HEK293-NOX5, ionomycin, 45 min, higher = more signal
NADPH oxidase 5 (Homo sapiens), sequence (Q96PH1 whole entry, looked up): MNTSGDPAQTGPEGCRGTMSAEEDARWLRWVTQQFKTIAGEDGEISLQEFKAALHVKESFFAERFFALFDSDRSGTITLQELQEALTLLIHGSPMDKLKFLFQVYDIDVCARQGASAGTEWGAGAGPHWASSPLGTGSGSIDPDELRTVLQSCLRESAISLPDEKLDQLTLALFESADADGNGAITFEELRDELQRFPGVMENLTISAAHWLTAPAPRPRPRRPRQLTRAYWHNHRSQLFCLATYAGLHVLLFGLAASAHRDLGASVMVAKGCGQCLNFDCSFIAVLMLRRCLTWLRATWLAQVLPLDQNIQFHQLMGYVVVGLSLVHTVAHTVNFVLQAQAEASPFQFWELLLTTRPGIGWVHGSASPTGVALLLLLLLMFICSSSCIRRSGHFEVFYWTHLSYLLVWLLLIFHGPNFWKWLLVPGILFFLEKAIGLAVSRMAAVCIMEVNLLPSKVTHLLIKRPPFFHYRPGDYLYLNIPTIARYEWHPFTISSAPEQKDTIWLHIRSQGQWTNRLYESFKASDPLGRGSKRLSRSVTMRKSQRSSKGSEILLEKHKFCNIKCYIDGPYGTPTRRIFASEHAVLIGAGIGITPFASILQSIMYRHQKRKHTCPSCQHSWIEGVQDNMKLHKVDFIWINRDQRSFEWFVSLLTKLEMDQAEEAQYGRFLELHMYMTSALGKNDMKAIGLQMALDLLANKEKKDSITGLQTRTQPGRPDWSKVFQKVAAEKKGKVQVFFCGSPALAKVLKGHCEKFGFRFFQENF

Torsin-1A (Homo sapiens), sequence (O14656 whole entry, looked up): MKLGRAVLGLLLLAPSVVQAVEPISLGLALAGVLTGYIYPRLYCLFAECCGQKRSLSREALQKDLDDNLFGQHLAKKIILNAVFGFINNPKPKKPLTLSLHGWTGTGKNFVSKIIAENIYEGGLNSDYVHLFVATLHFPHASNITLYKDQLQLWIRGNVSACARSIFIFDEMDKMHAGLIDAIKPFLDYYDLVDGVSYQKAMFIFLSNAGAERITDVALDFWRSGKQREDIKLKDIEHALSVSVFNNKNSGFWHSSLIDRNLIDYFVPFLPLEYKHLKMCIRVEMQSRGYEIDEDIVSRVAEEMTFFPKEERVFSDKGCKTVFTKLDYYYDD
NADPH oxidase 2 (Homo sapiens), sequence (P04839 whole entry, looked up): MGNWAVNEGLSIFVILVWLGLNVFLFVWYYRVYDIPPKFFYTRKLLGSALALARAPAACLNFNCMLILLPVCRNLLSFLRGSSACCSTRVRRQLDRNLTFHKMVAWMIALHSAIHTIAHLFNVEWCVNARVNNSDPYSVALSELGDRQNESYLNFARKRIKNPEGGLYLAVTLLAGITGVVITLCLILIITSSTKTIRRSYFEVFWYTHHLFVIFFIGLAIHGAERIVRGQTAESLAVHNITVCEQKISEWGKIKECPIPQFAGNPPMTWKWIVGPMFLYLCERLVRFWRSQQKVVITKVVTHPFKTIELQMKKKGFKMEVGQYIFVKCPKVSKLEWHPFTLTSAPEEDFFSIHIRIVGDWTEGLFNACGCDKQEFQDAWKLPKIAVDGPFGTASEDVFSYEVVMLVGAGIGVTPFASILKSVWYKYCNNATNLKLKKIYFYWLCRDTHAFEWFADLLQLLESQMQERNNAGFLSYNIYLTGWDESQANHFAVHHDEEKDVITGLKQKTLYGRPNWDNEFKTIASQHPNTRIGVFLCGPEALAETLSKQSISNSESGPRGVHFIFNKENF
NADPH oxidase 4 (Homo sapiens), sequence (Q9NPH5 whole entry, looked up): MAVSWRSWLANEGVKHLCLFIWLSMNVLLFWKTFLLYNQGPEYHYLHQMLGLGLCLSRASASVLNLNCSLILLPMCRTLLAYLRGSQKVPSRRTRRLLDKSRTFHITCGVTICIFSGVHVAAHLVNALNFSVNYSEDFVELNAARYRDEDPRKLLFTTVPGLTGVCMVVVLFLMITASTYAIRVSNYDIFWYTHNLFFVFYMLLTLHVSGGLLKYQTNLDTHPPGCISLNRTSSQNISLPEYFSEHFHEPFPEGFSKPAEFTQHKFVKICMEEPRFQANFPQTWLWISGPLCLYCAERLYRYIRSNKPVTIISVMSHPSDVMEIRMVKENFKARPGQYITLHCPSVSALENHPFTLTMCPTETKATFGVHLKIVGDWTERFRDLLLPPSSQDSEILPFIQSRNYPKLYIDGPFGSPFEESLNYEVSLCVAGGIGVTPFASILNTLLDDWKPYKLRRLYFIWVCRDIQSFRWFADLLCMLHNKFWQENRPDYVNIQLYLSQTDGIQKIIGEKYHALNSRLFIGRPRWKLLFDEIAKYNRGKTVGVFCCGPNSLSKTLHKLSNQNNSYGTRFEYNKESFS
Streptavidin (Streptomyces avidinii), sequence (P22629 whole entry, looked up): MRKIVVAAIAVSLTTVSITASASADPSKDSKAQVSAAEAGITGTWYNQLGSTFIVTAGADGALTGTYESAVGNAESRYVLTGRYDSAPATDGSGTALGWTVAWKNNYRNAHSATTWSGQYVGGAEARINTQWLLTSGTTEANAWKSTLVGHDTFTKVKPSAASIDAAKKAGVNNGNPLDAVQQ

Row | Compound | composite z-score [1] | z-score [2] | z-score [3] | z-score [4] | z-score [5] | composite z-score [6] | composite z-score [7] | composite z-score (Torsin-1A (Homo sapiens) [8]) | composite z-score (Torsin-1A (Homo sapiens) [9]) | composite z-score [10] | z-score [11] | composite z-score [12] | z-score [13] | z-score [14] | z-score [15] | z-score [16] | z-score [17] | z-score [18] | z-score [19] | z-score [20]
1 | COCCOC(=O)N1C(=O)[C@@]2(c3ccccc31)[C@H](c1ccc(O)cc1)N1[C@H](c3ccccc3)[C@H](c3ccccc3)OC(=O)[C@H]1[C@@H]2C(=O)N1CCCCCCC1 | 1.08 | -2.61 (inactive) | -1.17 (inactive) | 0.0816 (inactive) | -0.0911 (inactive) | 3.03 | 2.08 | 1.32 | 2.13 | 1.96 | -0.59 (inactive) | 2.86 | -0.0501 (inactive) | 0.619 (inactive) | -0.363 (inactive) | 0.14 (inactive) | -0.43 | 0.54 (inactive) | 0.898 (inactive) | 1.32
2 | C=C(COC)C(=O)CC[C@@H](OC(C)=O)c1ccccc1OCCO | 0.866 | -2.43 (inactive) | -0.787 (inactive) | 1.54 (inactive) | 8.39 (active) | -0.507 | -0.0403 | 0.135 | 1.05 | 2.32 | 0.929 (inactive) | -0.152 | 1.73 (inactive) | -0.91 (inactive) | -0.0421 (inactive) | -1.95 (inactive) | 0.846 | -1.51 (inactive) | 0.146 (inactive) | -1.38
3 | CC(C)(C)N1CC=CC23O[C@@H]4C=CCOC(=O)[C@@H]4[C@H]2C(=O)N(CCO)[C@@H]3C1=O (stereo not given in full) | -0.887 | 0.262 (inactive) | 1.7 (inactive) | 0.744 (inactive) | 1.07 (inactive) | -1.61 | -0.32 | -2.49 | -1.07 | -0.863 | -0.476 (inactive) | -0.0967 | 0.55 (inactive) | 0.184 (inactive) | 0.0221 (inactive) | 0.526 (inactive) | -0.694 | 1.09 (inactive) | 1.32 (inactive) | 1.59
4 | O=C1C=C(c2ccccc2)C(=O)C2=C1CC([C@H]1Oc3ccccc3S(=O)(=O)N3CCC[C@@H]13)=CC2 | -0.0842 | -6.3 (inactive) | 0.497 (inactive) | 4.67 (inactive) | 20.1 (active) | 0.429 | -0.235 | -0.295 | -0.495 | -0.0231 | -0.0139 (inactive) | -0.101 | 2.36 (inactive) | 0.445 (inactive) | -0.299 (inactive) | 0.0841 (inactive) | -0.154 | -0.368 (inactive) | -3.24 (inactive) | -2.66
5 | CC(=O)c1ccc(C(O)C2C=CC3C(=O)N(c4ccccc4)C(=O)C3N2Nc2ccc(C(C)C)cc2)cc1 (stereo not given) | 0.0129 | -1.16 (inactive) | -0.853 (inactive) | 1.4 (inactive) | -0.17 (inactive) | 1.43 | 0.361 | -0.127 | 0.135 | 0.295 | -1.08 (inactive) | 0.281 | 12.7 (active) | 3.03 (inactive) | 1.42 (inactive) | 1.47 (inactive) | -0.617 | -1.6 (inactive) | -1.6 (inactive) | -2.08
6 | CC1CC/C=C\[C@H]2OC34C=CCN(Cc5ccccc5)C(=O)[C@H]3N(CCCCCCO)C(=O)[C@@H]4C2C(=O)O1 (stereo not given in full) | -0.523 | -0.649 (inactive) | 2.79 (inactive) | 0.329 (inactive) | 0.138 (inactive) | -0.871 | -0.206 | 1.4 | -0.549 | 0.06 | 0.528 (inactive) | 0.0249 | -0.107 (inactive) | 0.179 (inactive) | 0.731 (inactive) | 0.111 (inactive) | 1.98 | 1.71 (inactive) | 0.185 (inactive) | 2.2
7 | CCOC(=O)C1=CC[C@@H](c2ccc(OC)cc2)N(S(=O)(=O)c2ccc(C)cc2)[C@H]1CC | 0.174 | -5.57 (inactive) | -0.785 (inactive) | -0.882 (inactive) | -0.0915 (inactive) | 1.53 | 0.152 | 0.318 | 0.714 | 0.964 | 0.938 (inactive) | -0.0018 | 2.22 (inactive) | -0.258 (inactive) | -1.07 (inactive) | -1.62 (inactive) | 1.27 | 0.0165 (inactive) | -0.911 (inactive) | 0.209
8 | CCCC[C@H]1OB(O)C[C@H]2C1=C(COc1ccccc1)C[C@H]1C(=O)C=CC(=O)[C@H]12 | 0.119 | -0.578 (inactive) | -0.327 (inactive) | 6.38 (inactive) | 2.07 (inactive) | 0.0073 | -0.158 | 0.372 | 0.274 | 1.38 | 1.55 (inactive) | -0.134 | 1.49 (inactive) | 0.0962 (inactive) | 0.129 (inactive) | 0.134 (inactive) | -0.0871 | -0.429 (inactive) | -1.48 (inactive) | -5.03
9 | NCCCCCCNC(=O)[C@@H]1C[C@@H]2C(=O)N3CCC[C@H]3C(=O)N2[C@@H]1c1cccc(OCCO)c1 | 0.587 | -0.182 (inactive) | 0.884 (inactive) | -0.386 (inactive) | -1.43 (inactive) | 0.56 | -0.024 | 2.21 | 1.07 | 0.513 | 1.82 (inactive) | 0.012 | 4.29 (inactive) | -0.643 (inactive) | 1.53 (inactive) | -1.8 (inactive) | -0.0015 | 1.62 (inactive) | 1.42 (inactive) | 0.99
10 | NC(=O)N1C(=O)C2C(C1=O)C1C=C(CCCO)C2C(c2ccc(CN3CCCC3)cc2)N1Cc1sc2ccccc2c1Cl (stereo not given) | -0.24 | -3.46 (inactive) | 0.386 (inactive) | -0.0602 (inactive) | -1.08 (inactive) | 0.558 | -0.268 | -0.174 | 0.823 | 0.287 | -0.711 (inactive) | -0.251 | 3.48 (inactive) | 0.894 (inactive) | 0.363 (inactive) | 0.504 (inactive) | 0.457 | -0.101 (inactive) | 0.353 (inactive) | 0.198
